# A selection: hits, their analogues and other compounds. The true share with any hit is near 4.1%.
# NALP3 yeast inh: inhibitors of NALP3 inflammasome in yeast; 330,000 tested, 0.39% active; inhibition, % at 10 µM; Yeast reconstituted NLRP3/ASC/caspase-1, beta-gal luminescence, 24 h;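 active means inhibition of 50% or more; inactive means inhibition below 50%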;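 further: plate controls were induced DMSO wells for no effect and uninduced yeast grown without galactose for full effect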
# TIM10 inh: TIM10 yeast growth inhibition. S. cerevisiae TIM10 strain growth, BacTiter-Glo luminescence, 24 h. inhibition, % at 10 µM. 330,000 tested, 1.4% active. AID 463195;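 active means inhibition of 40% or more at the single tested concentration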;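 further: wild-type TIM10 isogenic control strain grown at permissive 25 °C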
# tim23-1 inh: growth inhibitors of tim23-1 mutant yeast; 330,000 tested, 1.3% active; S. cerevisiae tim23-1 growth, BacTiter-Glo luminescence, 24 h; inhibition, % at 20 µM;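 active means growth inhibition of the mutant yeast at or above 50%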;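 further: temperature-sensitive mutant grown at 25 °C; plate controls were DMSO-treated mutant yeast for no effect and medium wells lacking yeast for full effect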
# tim10-1 inh: tim10-1 yeast growth inhibition. inhibition, % at 20 µM. S. cerevisiae tim10-1 ts strain growth, BacTiter-Glo, 24 h. 330,000 tested, 2.2% active;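 active means inhibition of at least 40%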;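 further: mutant grown at 25 °C; 0% = DMSO wells with yeast and 100% = wells holding no yeast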
# PfHsp90 yeast 2: growth inhibition of yeast expressing Plasmodium Hsp90 | AID 504621 | inhibition, % at 9.4 µM | S. cerevisiae expressing PfHsp90, BacTiter-Glo ATP, 48 h; yeast lacking PDR1 and PDR3 efflux regulators | 310,000 tested, 0.32% active;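 active means every replicate shows inhibition above about 80%, whatever the replicate mean, limit read from the data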;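 further: 0% = DMSO neutral controls and 100% = 20 µM radicicol positive controls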
# NALP1 yeast inh: blocks the NALP1 inflammasome reconstituted in yeast. S. cerevisiae NALP1/ASC/caspase-1 growth, X-gal OD620, 72 h. inhibition, % at 10 µM. 280,000 tested, 0.61% active; in the data active means inhibition mostly above about 24%, no sharp cut-off; inactive means mostly below about 32%
# tim10-1 conf: tim10-1 yeast growth inhibition, confirmed | shares compounds with tim10-1 inh | inhibition, % at 20 µM | S. cerevisiae tim10-1 ts strain growth, BacTiter-Glo, 24 h | 7,400 tested, 56% active;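 active means inhibition of yeast growth at or above a set limit in either of two repeat tests at 20 µM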;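 further: tim10-1 mutant grown at permissive 25 °C to find synthetic lethal compounds; 0% = DMSO yeast wells and 100% = medium wells without yeast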
# Active calls of the source: *; · = no result shown.
SMILES,NALP3 yeast inh,TIM10 inh,tim23-1 inh,tim10-1 inh,PfHsp90 yeast 2,NALP1 yeast inh,tim10-1 conf
COCCn1c(N)c(C(=O)OCc2ccccc2)c2nc3ccccc3nc21,15.4,30.0,41.1,42.7*,·,6.9,26.7
COc1cccc(C(=O)N(C)Cc2c(C)nn(C3CCS(=O)(=O)C3)c2C)c1 (centres undefined),7.2,-8.4,-11.7,-17.5,1.0,·,·
COc1ccccc1N1CCN(C(=O)c2ccc(CSc3ccccc3)cc2)CC1,7.5,28.0,39.6,40.1*,-12.3,36.7,40.5*
CCOC(=O)N1CCC(NC(=O)c2cc(C(=O)Nc3ccc(S(=O)(=O)N4CCCCC4)cc3)ccc2CO)CC1,3.6,-1.6,-8.0,-23.2,-11.6,9.7,·
CCCCCCCC[n+]1cccc(C(=O)N(CC)CC)c1,7.5,-3.1,19.5,-3.7,-9.5,17.8,·
N#CCc1ccc(Oc2ncc(C(F)(F)F)cc2Cl)cc1,-9.1,30.7,38.8,47.5*,-12.7,-7.6,27.9
Cc1nnc(NC(=O)CCn2c(=O)oc3ccc(Cl)cc32)s1,7.7,-6.3,-11.3,-1.4,10.9,13.2,·
CCc1nc2ccc(C(=O)N3CCN(c4cccc(C(F)(F)F)c4)CC3)cc2nc1CC,10.3,22.0,37.5,42.1*,10.0,-2.8,19.1
O=C(Nc1cccnc1)OC1CCCCC1,-4.4,10.1,26.2,43.0*,·,-4.8,26.3
Cc1cc(NC(=O)NC(=O)c2ccccc2F)no1,13.3,7.4,18.1,6.8,6.5,18.7,·
CC(C)CCC(C)NC(=O)CN1C(=O)NC(C)(c2ccc3ccccc3c2)C1=O (centres undefined),3.9,3.3,6.4,10.8,-26.5,14.8,·
Cc1c(/C=N/NC(=O)c2ccc(Br)o2)cnn1C,13.5,-6.3,-18.2,-24.8,8.4,15.3,·
COc1ccc(N2C(=O)CC(Sc3nc4ccccc4s3)C2=O)cc1 (centres undefined),12.3,20.8,34.4,40.9*,-2.7,-11.3,33.0*
CC1(C)Cc2ccccc2-c2nc3n(c(=O)c21)CCS3,2.1,-3.9,35.1,38.8,-20.5,-10.5,·
Nc1c(C(=O)Nc2ccccc2)c2nc3ccccc3nc2n1CCCN1CCOCC1,23.7,23.5,-4.7,64.4*,23.1,·,44.2*
CCOC(=O)c1ccc(S(=O)(=O)Nc2cc(C(C)(C)C)no2)cc1,-14.4,9.7,24.4,40.9*,·,-1.8,14.7
CCOc1ncccc1C(=O)NNC(=O)c1ccccc1-n1cccc1,14.5,21.0,15.6,4.2,0.8,7.6,·
NCCCn1c(C(=O)c2ccc(Cl)cc2)c2ccc([N+](=O)[O-])cc2[n+]1[O-],26.1,7.6,17.2,12.7,-31.2,·,·
CCOC(=O)c1c(CCl)nc2ccccc2c1-c1ccccc1,10.4,-9.6,29.4,-8.1,-12.8,·,·
O=C(Nc1ccccc1-c1ccccc1)NC1CC2CCCC(C1)N2CCc1ccccc1 (centres undefined),0.0,17.0,6.5,8.0,4.9,11.7,·
COc1cccc(Cn2cc(-c3cccc(C(F)(F)F)c3)nn2)c1,8.4,-1.3,-10.3,41.9*,-20.1,-50.2,22.6
COc1ccc(C(=O)OCC(=O)Nc2cc(C)on2)c(OC)c1OC,-0.5,-2.9,7.0,85.3*,1.2,6.4,-6.5
C=CCc1ccc(O)c(-c2cc(CC=C)ccc2O)c1,5.8,30.5,30.8,43.0*,-81.2,4.8,44.5*
Cc1ccccc1-c1nc(SCc2ccccn2)c2c(=O)n(C)c(=O)n(C)c2n1,12.0,-17.7,-28.1,-6.4,-2.4,-9.2,·
O=C(COc1ccc(Cl)cc1Cl)N/N=C/c1ccc[nH]1,19.7,1.5,32.1,44.2*,14.9,10.8,-1.9
SMILES,NALP3 yeast inh,TIM10 inh,tim23-1 inh,tim10-1 inh,PfHsp90 yeast 2,NALP1 yeast inh,tim10-1 conf
CC[C@]12c3[nH]c4ccc(Cl)cc4c3CCN1C(=O)[C@@H](CC(=O)NC/C=C(\C)CCC=C(C)C)C[C@@H]2C(=O)N1CCN(C(=O)c2ccco2)CC1,·,4.5,36.8,14.1,-1.6,·,·
CCCSc1nnc(CSc2nc3ccccc3s2)n1-c1ccccc1,8.4,21.8,29.4,43.6*,-0.7,-1.3,33.2*
Cc1ccc(-c2[nH]nc3c2C(C)C(C#N)=C(N)O3)cc1 (centres undefined),15.0,39.8,37.5,40.5*,-7.3,29.7,32.5*
CC(C)Oc1ccccc1C1Nc2ccccc2C(=O)N1c1ccc2c(c1)OCCO2 (centres undefined),-12.0,11.1,24.9,45.7*,-6.4,0.6,23.1
CC1(C)CC(NC(=O)c2cc(COc3cccc(C(F)(F)F)c3)on2)CCO1 (centres undefined),14.2,12.8,30.7,47.7*,12.9,12.3,18.6
C=CCOC(=O)C(C#N)c1nc2ccccc2nc1N1CCN(Cc2ccc3c(c2)OCO3)CC1 (centres undefined),9.1,23.5,42.3,40.9*,-35.2,12.7,26.0
CCCNC(=S)Nc1ccc(Nc2ccccc2)cc1,24.6,1.0,24.8,42.4*,4.7,-4.3,24.1
CCOc1ccccc1NC(=O)C1C2CCC(O2)C1C(=O)O (centres undefined),6.0,-7.9,11.6,7.3,-0.1,1.4,·
CN(C)CCCN(C(=O)c1ccc(S(=O)(=O)N2CCOCC2)cc1)c1nc2ccc(F)cc2s1,10.6,12.1,10.2,20.6,·,23.0,·
Cc1ccc(S(=O)(=O)N2CCCC2)cc1C(=O)N1CCC(C)CC1,1.4,9.7,2.0,-10.6,14.8,21.1,·
Cc1ccccc1OCC(=O)N1CCCCCCC1,11.8,-6.1,4.8,-0.7,-14.1,·,·
COc1ccccc1/C=N\NC(=O)c1c(C)nc2ccc(Cl)cn12,14.5,4.4,13.7,8.1,18.1,3.3,·
CCOC(=O)C(Sc1cc(-c2ccccc2)nc2ncnn12)C(C)=O (centres undefined),14.2,10.6,14.5,41.0*,-6.2,·,29.6*
COc1ccc(/C=C(\NC(=O)c2ccccc2)C(=O)N/N=C/c2sccc2C)cc1,13.2,18.6,-0.7,51.2*,-0.9,19.9,1.9
C=C(C)CC1Nc2ccccc2NC1CC(=C)C (centres undefined),6.6,34.1,43.4,41.7*,9.4,14.8,40.7*
CCOP(=O)(NC12CC3CC(CC(C3)C1)C2)NC12CC3CC(CC(C3)C1)C2,14.7,25.5,24.8,40.3*,2.7,3.4,28.5
O=C(COc1ccc([N+](=O)[O-])cc1)Nc1nc(-c2ccccn2)cs1,27.3,0.0,38.4,41.7*,·,·,13.0
c1cncc(-c2nc(N3CCCCCC3)c3ccccc3n2)c1,1.7,25.9,43.5,49.6*,14.1,19.9,32.0*
COc1ccc(Nc2cc(NCCCO)c([N+](=O)[O-])c3nonc23)cc1,8.5,17.8,17.2,3.5,-33.7,20.3,·
COCCN(C(=O)c1oc2ccccc2c1COC)c1c(N)n(CC(C)C)c(=O)[nH]c1=O,5.6,3.3,2.2,-13.7,·,·,·
Cc1ccc(S(=O)(=O)/N=C2/C=C(C3C(=O)CC(C)(C)CC3=O)C(=O)c3ccccc32)cc1,0.5,17.5,27.4,41.0*,0.1,2.9,28.9
C/C(=N/Nc1ccc([N+](=O)[O-])cc1)c1ccc(C)cc1C,15.3,13.7,10.1,42.0*,-15.4,45.7,27.4
